Measured potencies and affinities stand elsewhere. Activity calls are given as the source filed them.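 How the source made its calls: active means a dose-response curve fit returns a half-maximal inhibitory concentration, extrapolated values included; inactive means the fit returns no such concentration.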
Molecular target: HMG-CoA reductase [Enterococcus faecalis] (UniProt Q9FD70)
Assay: inhibitors of E. faecalis class II HMGR, confirmation, biochemical, Enterococcus faecalis (AID 1233)
Details: purified E. faecalis HMGR, NADPH absorbance 340 nm kinetics; series mostly up to 100 µM

outcome, inactive:
CNc1cc(N2CCCCCC2)ccc1[N+](=O)[O-], Cc1nc(SCC(=O)N2CC(=O)Nc3ccccc32)c2c(C)c(C)sc2n1, CC(C)c1ccc(NC(=O)COC(=O)/C=C/c2cccc(Br)c2)cc1, Cc1ccc(NS(=O)(=O)c2ccc(NC(=O)[C@@H]3CCCC[C@@H]3C(=O)O)cc2)c(C)c1, CCOc1ccc(OCCCC(=O)Nc2nc3ccccc3[nH]2)cc1, COc1ccccc1C(=O)NNC(=O)c1ccc(NC(=O)c2ccccc2)cc1, COC(=O)CNC(=O)CSc1nnc2cc(C)c3ccccc3n12, O=C1c2ccccc2C(=O)C1c1ccc2ccccc2n1, O=C1c2ccccc2C(=O)N1CCC(O)C[N+](=O)[O-] (centres undefined), CCn1c(C)nc2cc(S(=O)(=O)C(F)(F)C(F)C(F)(F)F)ccc21 (centres undefined), COc1ccc2ccc(=O)oc2c1, COc1ccc(CCNc2ccncn2)cc1, COc1cccc(C2NC(=O)NC(O)(C(F)(F)F)C2C(=O)c2cccnc2)c1OC (centres undefined), O=C(Nc1cccnc1)c1ccc(COc2ccccc2Cl)o1, COc1ccc(NC(=O)N(Cc2cc3ccc(OC)cc3[nH]c2=O)CC2CCCO2)cc1 (centres undefined), O=C(NC(NC(=S)Nc1ccccc1C(=O)O)C(Cl)(Cl)Cl)c1ccccc1 (centres undefined), NNC(=O)C1CC1c1ccc(Cl)cc1 (centres undefined), Cc1cc(C=O)c2c(c1)C=CC1(Oc3ccccc3C(=O)N1C)O2 (centres undefined), CC(Sc1nnc(-c2ccccc2)c(-c2ccccc2)n1)C(=O)Nc1ncc(Cl)cc1Cl (centres undefined)

— PubChem BioAssay AID1233 (SRMLSC, 2008)
